In PubChem BioAssay (Tox21) one finds Potency and outcome data, which are given here for 7 compounds.

Experiment [1] can be described thus: qHTS assay to identify small molecule antagonists of the glucocorticoid receptor (GR) signaling pathway - cell viability counter screen (AID 720693). Further: nearly all actives have a fitted effect of over 55% in size. Further: potency means the concentration at half of the fitted maximal effect.
Experiment [2] is described as follows: qHTS assay for identifying genotoxic compounds that show differential cytotoxicity against isogenic chicken DT40 cell lines with known DNA damage response pathways - wild type cell line (AID 743012). Further: nearly all actives have a fitted effect of over 60% in size. Further: potency means the concentration at half of the fitted maximal effect. In short, it runs like this:
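Parental DNA repair-proficient DT40 cells, 300 per well, were pre-incubated ~0.5 h at 37 C/5% CO2, pin-dosed with compounds in DMSO, then incubated 40 h. Viability was read as CellTiter-Glo luminescence after 30 min at room temperature.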

Experiment [3] can be described thus: qHTS assay for identifying genotoxic compounds that show differential cytotoxicity against isogenic chicken DT40 cell lines with known DNA damage response pathways - Rev3 mutant cell line (AID 743014; further: nearly all actives have a fitted effect of over 55% in size; further: potency means the concentration at half of the fitted maximal effect). (In general: qHTS replaces the single test concentration by a dilution series.)
A short description of experiment [4]: qHTS assay for identifying genotoxic compounds that show differential cytotoxicity against isogenic chicken DT40 cell lines with known DNA damage response pathways - Rad54/Ku70 mutant cell line (AID 743015). Further: nearly all actives have a fitted effect of over 60% in size. Further: potency means the concentration at half of the fitted maximal effect.
The nature of experiment [5]: qHTS assay to identify small molecule antagonists of the androgen receptor (AR) signaling pathway - cell viability counter screen (AID 743033; further: nearly all actives have a fitted effect of over 45% in size; further: potency means the concentration at half of the fitted maximal effect).
Experiment [6] in a line: qHTS assay to identify small molecule antagonists of the androgen receptor (AR) signaling pathway using the MDA cell line - cell viability counter screen (AID 743041; further: nearly all actives have a fitted effect of over 45% in size; further: potency means the concentration at half of the fitted maximal effect). Put shortly:
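MDA-kb2 AR-luc human breast carcinoma cells (MMTV-luciferase, AR/GR responsive) were treated with compounds plus R1881 agonist for 16 h at 37 °C. Viability was read as CellTiter-Fluor fluorescence in the same wells as the reporter assay.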

Experiment [7] in a line: qHTS assay to identify small molecule antagonists of the thyroid receptor (TR) signaling pathway - cell viability counter screen (AID 743064). Further: nearly all actives have a fitted effect of over 50% in size. Further: potency means the concentration at half of the fitted maximal effect. Put shortly: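 In rat pituitary GH3.TRE-Luc reporter cells co-exposed to compound and 1 nM T3 for 23.5 h, cytotoxicity was assessed with CellTiter-Fluor in the same wells, read by fluorescence.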
Experiment [8] is described as follows: qHTS assay to identify small molecule antagonists of the estrogen receptor alpha (ER-alpha) signaling pathway - cell viability counter screen (AID 743074; calls by dose curve; further: nearly all actives have a fitted effect of over 45% in size; further: potency means the concentration at half of the fitted maximal effect).
The nature of experiment [9]: qHTS assay to identify small molecule antagonists of the estrogen receptor alpha (ER-alpha) signaling pathway using the BG1 cell line - cell viability counter screen (AID 743081).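 Further: compound given together with 17beta-estradiol as the ER stimulus; nearly all actives have a fitted effect of over 45% in size.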 Further: potency means the concentration at half of the fitted maximal effect.
Experiment [10] concerns the target Aromatase (Homo sapiens) (UniProt P11511). As to the kind of experiment: qHTS assay to identify aromatase inhibitors (AID 743083). Further: nearly all actives have a fitted effect of over 55% in size. Further: potency means the concentration at half of the fitted maximal effect.
Experiment [11] in a line: qHTS assay to identify aromatase inhibitors - cell viability counter screen (AID 743084).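 Further: cells stimulated with testosterone during compound exposure; nearly all actives have a fitted effect of over 55% in size.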 Further: potency means the concentration at half of the fitted maximal effect.
A short description of experiment [12]: qHTS assay to identify small molecule antagonists of the thyroid receptor (TR) signaling pathway (AID 743065). Further: nearly all actives have a fitted effect of over 55% in size. Further: potency means the concentration at half of the fitted maximal effect. Put shortly:
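GH3.TRE-Luc rat pituitary cells carrying two TR response elements driving luciferase were plated for 4 h, given compound plus 1 nM T3 (final), and incubated 23.5 h at 37 C. ONE-Glo luminescence measured reporter inhibition; CellTiter-Fluor fluorescence tracked cytotoxicity.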

The subject of experiment [13] is thyroid hormone receptor (rat, GH3 cells). As to the kind of experiment: qHTS assay to identify small molecule agonists of the thyroid receptor (TR) signaling pathway (AID 743066; calls by dose curve).
Experiment [14] concerns the target Estrogen receptor (Homo sapiens) (UniProt P03372). As to the kind of experiment: qHTS assay to identify small molecule agonists of the estrogen receptor alpha (ER-alpha) signaling pathway (AID 743075; calls by dose curve).
For experiment [15] the target is unchanged. Nature of the experiment: qHTS assay to identify small molecule agonists of the estrogen receptor alpha (ER-alpha) signaling pathway using the BG1 cell line (AID 743079). Further: nearly all actives have a fitted effect of over 20% in size.
The nature of experiment [16]: qHTS assay to identify small molecule antagonists of the estrogen receptor alpha (ER-alpha) signaling pathway using the BG1 cell line (AID 743080; calls by dose curve;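 further: BG1 cells stimulated with 17beta-estradiol alongside compound; series mostly up to about 70 µM; nearly all actives have a fitted effect of over 25% in size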). Put shortly: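 After 5 days in phenol-red-free 10% charcoal-stripped FBS medium, BG1-Luc-4E2 cells were seeded, left 24 h at 37 C, co-treated with compounds and 17beta-estradiol for 21.5 h, then assayed for viability and luciferase.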

Experiment [17] deals with Estrogen receptor (Homo sapiens) (UniProt P03372). Nature of the experiment: qHTS assay to identify small molecule antagonists of the estrogen receptor alpha (ER-alpha) signaling pathway (AID 743069; active means well fitted curve in the direction sought with a large enough effect in the signal ratio in the repeat runs, not every such curve was filed as active; inconclusive means weak or mixed curves, or effect the other way; inactive means no such curve, though single readings can be large or run the other way; the % refers to the signal ratio; further: potency means the concentration at half of the fitted maximal effect). In short, it runs like this: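 HEK293 cells stably carrying an ER-alpha-UAS-bla beta-lactamase reporter were pre-cultured overnight in 2% charcoal-stripped FBS medium. Test compounds in DMSO were added together with 17beta-estradiol for 18 hr at 37C. Read-out was fluorescence after 2 hr with LiveBLAzer B/G FRET substrate at room temperature.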

The target of experiment [18] is Androgen receptor (Homo sapiens) (UniProt P10275). Nature of the experiment: qHTS assay to identify small molecule agonists of the androgen receptor (AR) signaling pathway (AID 743036; active means well fitted activation curve with a large enough effect in the signal ratio in the repeat runs, with a control signal flat, not every such curve was filed as active; inconclusive means weak or mixed curves, or effect the other way; inactive means no such curve, though single readings can be large or run the other way; the % refers to the signal ratio). Put shortly:
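Cell-based FRET reporter assay: HEK293 line with a UAS-beta-lactamase construct, compounds added in DMSO, 16 h exposure at 37C, then 2 h substrate step at room temperature and fluorescence intensity read.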

For experiment [19] the target is unchanged. As to the kind of experiment: qHTS assay to identify small molecule agonists of the androgen receptor (AR) signaling pathway using the MDA cell line (AID 743040; further: nearly all actives have a fitted effect of over 20% in size). In short, it runs like this: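 MDA-kb2 breast carcinoma cells stably carrying an MMTV-driven luciferase reporter (AR- and GR-responsive) were seeded and held 5 h at 37C, 0% CO2, then exposed to compounds in DMSO for 16 h. Luminescence was read 30 min after ONE-Glo addition.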

The target is the same in experiment [20]. Nature of the experiment: qHTS assay to identify small molecule antagonists of the androgen receptor (AR) signaling pathway using the MDA cell line (AID 743042; further: nearly all actives have a fitted effect of over 55% in size; further: potency means the concentration at half of the fitted maximal effect). In short, it runs like this: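 MDA-kb2 cells (human breast carcinoma, stably carrying an MMTV-luciferase reporter responsive to AR and GR) were plated at 3,000 cells/well and preincubated 5 hr at 37C, then given compound plus R1881 agonist for 16 h. ONE-Glo luminescence was read.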

Molecules are shown by their SMILES. The source made the active and inactive calls. Unless noted, the call rests on the fitted dose curve; in most records, active means well fitted curve in the direction sought with a large enough effect in the repeat runs; inconclusive means weak or mixed curves; inactive means no such curve, though single readings can be large; an effect the other way counts as inactive or inconclusive.

Chain of Aromatase (Homo sapiens) (P11511 whole entry, looked up): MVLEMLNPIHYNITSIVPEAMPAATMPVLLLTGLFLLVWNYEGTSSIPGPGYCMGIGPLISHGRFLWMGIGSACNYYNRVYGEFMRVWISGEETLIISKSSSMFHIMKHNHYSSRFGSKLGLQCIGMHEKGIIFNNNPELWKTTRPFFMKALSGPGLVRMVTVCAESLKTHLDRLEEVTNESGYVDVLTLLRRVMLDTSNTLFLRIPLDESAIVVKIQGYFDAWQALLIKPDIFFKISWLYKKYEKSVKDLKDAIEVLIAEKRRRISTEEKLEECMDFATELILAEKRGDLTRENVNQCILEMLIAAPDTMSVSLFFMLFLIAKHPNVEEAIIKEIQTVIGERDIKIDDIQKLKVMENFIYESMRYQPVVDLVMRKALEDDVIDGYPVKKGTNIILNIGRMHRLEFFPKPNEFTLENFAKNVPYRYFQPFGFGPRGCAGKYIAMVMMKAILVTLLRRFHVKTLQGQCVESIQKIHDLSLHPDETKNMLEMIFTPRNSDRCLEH
Chain of Estrogen receptor (Homo sapiens) (P03372 whole entry, looked up): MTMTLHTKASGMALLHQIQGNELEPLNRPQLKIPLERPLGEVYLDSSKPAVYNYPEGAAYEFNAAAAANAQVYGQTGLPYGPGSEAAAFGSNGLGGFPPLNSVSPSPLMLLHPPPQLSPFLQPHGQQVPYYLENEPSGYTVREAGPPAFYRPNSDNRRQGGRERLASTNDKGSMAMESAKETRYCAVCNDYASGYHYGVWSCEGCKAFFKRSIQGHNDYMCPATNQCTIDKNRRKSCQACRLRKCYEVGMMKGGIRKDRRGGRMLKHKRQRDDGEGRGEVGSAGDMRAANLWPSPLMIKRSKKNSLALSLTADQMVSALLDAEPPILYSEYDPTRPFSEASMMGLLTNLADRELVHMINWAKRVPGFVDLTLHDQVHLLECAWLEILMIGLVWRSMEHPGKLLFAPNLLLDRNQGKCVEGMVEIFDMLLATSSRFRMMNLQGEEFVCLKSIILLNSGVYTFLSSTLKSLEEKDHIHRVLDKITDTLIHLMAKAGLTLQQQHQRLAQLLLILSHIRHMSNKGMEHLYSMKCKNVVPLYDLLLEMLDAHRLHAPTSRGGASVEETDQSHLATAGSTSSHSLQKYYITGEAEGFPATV
Chain of Androgen receptor (Homo sapiens) (P10275 whole entry, looked up): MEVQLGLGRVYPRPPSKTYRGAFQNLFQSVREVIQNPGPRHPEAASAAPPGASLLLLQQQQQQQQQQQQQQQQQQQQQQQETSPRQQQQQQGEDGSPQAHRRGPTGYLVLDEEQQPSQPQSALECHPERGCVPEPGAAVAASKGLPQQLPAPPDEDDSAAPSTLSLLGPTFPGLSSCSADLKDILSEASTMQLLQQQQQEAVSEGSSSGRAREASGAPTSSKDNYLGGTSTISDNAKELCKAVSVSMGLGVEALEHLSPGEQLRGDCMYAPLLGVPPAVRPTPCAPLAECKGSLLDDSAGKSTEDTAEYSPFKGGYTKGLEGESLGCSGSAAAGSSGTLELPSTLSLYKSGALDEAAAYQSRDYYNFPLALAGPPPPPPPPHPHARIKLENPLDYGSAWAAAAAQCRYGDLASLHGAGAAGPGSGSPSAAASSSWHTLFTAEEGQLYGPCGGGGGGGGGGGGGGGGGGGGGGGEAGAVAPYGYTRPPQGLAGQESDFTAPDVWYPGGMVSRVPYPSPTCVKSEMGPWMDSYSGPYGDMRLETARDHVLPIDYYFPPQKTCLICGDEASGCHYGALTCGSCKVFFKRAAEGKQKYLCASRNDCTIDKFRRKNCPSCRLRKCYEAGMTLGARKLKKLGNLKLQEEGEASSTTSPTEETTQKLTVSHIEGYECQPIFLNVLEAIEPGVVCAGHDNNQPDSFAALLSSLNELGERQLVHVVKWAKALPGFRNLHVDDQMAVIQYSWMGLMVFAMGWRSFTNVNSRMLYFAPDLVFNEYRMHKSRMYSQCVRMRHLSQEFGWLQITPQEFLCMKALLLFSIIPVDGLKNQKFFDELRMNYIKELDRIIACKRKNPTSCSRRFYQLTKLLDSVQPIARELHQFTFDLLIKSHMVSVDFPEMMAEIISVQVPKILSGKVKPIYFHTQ

In the case of `CC(=O)[O-].CC(=O)[O-].[Hg+2]`, the Potency in [1] was 6.16 µM (active); in experiment [2], 1.54 µM (active); in [3] it was 1.54 µM (active); in [4], 1.09 µM (active); in [5], 11 µM (active); in experiment [6], 27.3 µM (active). Further, the Potency in experiment [7] is 1.37 µM (active); in [8], 49 µM (active); in experiment [9], 61.1 µM (active); in experiment [10], 2.73 µM (active); in experiment [11], 3.86 µM (active).
Take `Fc1cccc(Cl)c1CCl`: the Potency result in experiment [1], in [3], in experiment [4], in [5], in experiment [6] and in experiment [7] was “inactive” in each case. Further, the Potency result in experiment [12], in experiment [8], in [14], in experiment [15], in experiment [16] and in experiment [9] was “inactive” in each case. In addition, the Potency result in experiment [10] and in experiment [11] was “inactive” throughout. Besides, the result in experiment [13] was inactive.
`CCCCCCCCCBr`: the Potency entry in experiment [1], in [3], in experiment [4], in experiment [5], in experiment [6] and in experiment [7] was “inactive” each time. Besides, the Potency entry in [12], in experiment [17], in experiment [8], in experiment [14], in experiment [15] and in experiment [16] was “inactive” each time. The Potency result in [9], in experiment [10] and in experiment [11] was “inactive” throughout. In addition, the compound was called inactive in experiment [13].
Regarding `CNC(C)Cc1ccc2c(c1)OCO2` (configuration not stated), the Potency result in experiment [1], in [2], in experiment [5], in experiment [18], in experiment [19] and in experiment [6] was “inactive” in each case. Also, the Potency entry in experiment [20], in [7], in experiment [17], in [8], in experiment [14] and in experiment [15] was “inactive” throughout. Besides, the Potency result in [16], in [10] and in [11] was “inactive” in each case. Further, in [13], the outcome was inactive.
On to `c1ccc2c(c1)[nH]c1cnccc12`, for which the Potency entry in [1], in experiment [2], in experiment [5], in experiment [6], in [7] and in experiment [8] was “inactive” in each case. Further, the Potency entry in experiment [14], in [15], in experiment [16], in [9], in [10] and in experiment [11] was “inactive” throughout. For the same compound, in experiment [13], the compound was classed as inactive.
With `Cc1cc(C(C)(C)c2cc(C)c(O)c(C)c2)cc(C)c1O`, the Potency in [1] is 42.2 µM (active); in experiment [3], 26.4 µM (active); in experiment [5] it was 26.6 µM (active); in experiment [20] it was 29.6 µM (active); in experiment [7], 23.5 µM (active); in [12], 11.8 µM (active). Moreover, the Potency in experiment [10] is 16.7 µM (active); in experiment [11] it was 26.4 µM (active). Besides, the Potency result in experiment [19], in [6] and in experiment [9] was “inactive” throughout. Further, the call in experiment [13] was inactive.
Consider `Nc1ccc(Cc2ccc(N)c(Cl)c2)cc1Cl`, for which the Potency in [1] was 53.1 µM (active); in experiment [2], 74.4 µM (active); in [7], 52.7 µM (active); in [17] it was 4.22 µM [inconclusive] (active); in experiment [10] it was 29.6 µM (active). In addition, the Potency result in [6], in experiment [8], in [14] and in [9] was “inactive” throughout.
